Experiment [1] in a line: NCI Yeast Anticancer Drug Screen. Data for the rad50 strain (AID 155).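 Note: 0% = growth of vehicle-only cultures of the same strain.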 Particulars: S. cerevisiae rad50 strain growth inhibition; at 50.0 µM; active compounds read high. A digest of the protocol:
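Genetically altered yeast (DNA repair pathway); compound treatment; growth inhibition vs vehicle ctrl.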

Experiment [2] is described as follows: NCI Yeast Anticancer Drug Screen. Data for the mec2-1 strain (AID 157). Particulars: S. cerevisiae mec2-1 strain, at 50.0 µM, active compounds read high. The method in brief:
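Each compound was tested on mec2-1 yeast, a strain altered in DNA damage repair or cell cycle control. Growth inhibition is reported relative to vehicle.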

Experiment [3] can be described thus: NCI Yeast Anticancer Drug Screen. Data for the sgs1 mgt1 strain (AID 161).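 Note: 0% = growth of cultures given vehicle only.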 The note with it: S. cerevisiae sgs1 mgt1 strain, at 50.0 µM, active compounds read high. A digest of the protocol: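 Mutant yeast exposed to compound; growth scored against vehicle-only wells.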
Experiment [4] can be described thus: NCI Yeast Anticancer Drug Screen. Data for the cln2 rad14 strain (AID 165).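 Note: 0% = growth equal to vehicle treated cultures.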 The note with it: S. cerevisiae cln2 rad14 strain, at 50.0 µM, active compounds read high. The method in brief: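 Test compounds were added to cln2 rad14 yeast cultures; inhibition of growth was then determined by comparison with vehicle treatment.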
Experiment [5] can be described thus: NCI Yeast Anticancer Drug Screen. Data for the bub3 strain (AID 167). Particulars: S. cerevisiae bub3 mutant strain, at 50.0 µM, active compounds read high. The method in brief: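 Yeast carrying a defined mutation is treated with each compound, and growth is compared with that of vehicle-exposed cells to give inhibition.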
Experiment [6] is described as follows: NCI Yeast Anticancer Drug Screen. Data for the mlh1 rad18 strain (AID 175). Particulars: S. cerevisiae mlh1 rad18 strain growth inhibition; at 50.0 µM; active compounds read high. The method in brief: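 Inhibition values reflect reduced growth of mutant yeast versus vehicle-treated controls following compound exposure; the mutations affect DNA damage repair.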

“And” between values parts separate entries of the source, which are not always exact repeats. Equal entries are not always repeated. The panel holds about 79,000 compounds, 15% with a hit somewhere; the sample as a whole holds those more often. Unmarked numbers belong to inactive results. The source made the active and inactive calls. Cut-off read from the data, not from the text of the source: active = growth inhibition above about 70%; inactive = the rest.

Consider `CN(C)C(=O)Sc1c(Cl)cc(S(=O)(=O)F)cc1[N+](=O)[O-]`, for which the growth inhibition was 22.9% in experiment [1]; 19.1% in experiment [2]; 27.9% in experiment [3]; 29.9% in experiment [4]; 8.9% in experiment [5]; 20.6% in experiment [6].

In the case of `CC1(C)CC(OP(=O)(Cl)OC2CC(C)(C)N(O)C(C)(C)C2)CC(C)(C)N1O`, the growth inhibition was 1.8% in experiment [1]; -0.75% in experiment [2]; 7.85% in experiment [3]; -7.35% in experiment [4]; 1.1% in experiment [5]; -7.65% in experiment [6].

Take `CCCCCCCCCCCCCCC(O)C1CCC(C(O)CCC(O)CCCCCC(O)CC2=CC(C)OC2=O)O1` (stereo unspecified): the growth inhibition is -37.2% in experiment [1]; -33.1% in experiment [2]; -17.6% in experiment [3]; 39.8% in experiment [4]; -25.4% in experiment [5]; 2.7% in experiment [6].

`CC1CCC2[S][Sn]3([NH]C2C1)[NH]C1CC(C)CCC1[S]3` (stereo unspecified): the growth inhibition in experiment [1] is 97% (active); in experiment [2] it was 96.5% (active); in experiment [3], 99.1% (active); in experiment [4] it was 95.8% (active); in experiment [5], 98.2% (active); in experiment [6], 96.5% (active).

`COc1ccc(NC2Oc3cc4c(cc3C(c3cc(OC)c(OC)c(OC)c3)C2C)OCO4)cc1` (stereo unspecified): the growth inhibition in experiment [1] is -1.25%; in experiment [2], 18.9%; in experiment [3], 25.3%; in experiment [4], -13.2%; in experiment [5], 17.1%; in experiment [6], 12%.

In the case of `O=C=Nc1cccc(S(=O)(=O)F)c1`, the growth inhibition is 56.8% in experiment [1]; 4.15% in experiment [2]; 26% in experiment [3]; 28.4% in experiment [4]; 33.9% in experiment [5]; 11.9% in experiment [6].

As to `C=C1CC2CC[C@@]34CC5O[C@@H]6C(O[C@H]7CC[C@H](CC(=O)OC8C(C)C9OC%10C[C@]%11(C[C@@H]%12O[C@]%13(CC(C)[C@@H]%14O[C@H](C(O)CC(O)CO)C[C@@H]%14O%13)CC(C)[C@@H]%12O%11)OC%10CC9O[C@H]8C[C@H]8OC(CC[C@@H]1O2)C[C@@H](C)C8=C)OC7[C@@H]6O3)[C@H]5O4` (stereo partly specified), the growth inhibition in experiment [1] is 87.3% (active); in experiment [2] it was 91.1% (active); in experiment [3], 90.6% (active); in experiment [4] it was 83.7% (active); in experiment [5], 91.1% (active); in experiment [6], 69.8%.

For `CSc1nsc(-c2ccccc2)[s+]1`, the growth inhibition was 13% in experiment [1]; -11.6% in experiment [2]; 2.95% in experiment [3]; -74.5% in experiment [4]; -9.2% in experiment [5]; 18% in experiment [6].

Regarding `C(=C/[PH+](c1ccccc1)c1ccccc1)/[PH+](c1ccccc1)c1ccccc1.[C-]#[O+].[C-]#[O+].[C-]#[O+].[C-]#[O+].[C-]#[O+].[Mo+2].[Mo+4].[c-]1[c-][c-][cH-][c-]1.[c-]1[c-][c-][cH-][c-]1`, the growth inhibition was 91.6% (active) in experiment [1]; 93.5% (active) in experiment [2]; 93.5% (active) in experiment [3]; 92.2% (active) in experiment [4]; 92.9% (active) in experiment [5]; 91.2% (active) in experiment [6].

Regarding `CCOC(=O)C1C(=O)C(CN(CCCl)CCCl)C(=O)C(C(=O)OCC)C1c1cc(OC)c(OC)c(OC)c1` (stereo unspecified), the growth inhibition in experiment [1] is 17.9%; in experiment [2] it was -8.05%; in experiment [3], 16.6%; in experiment [4], -27.9%; in experiment [5], 0%; in experiment [6], 30.9%.

As to `CCCOC(=O)c1cncn1C(C)c1ccccc1` (stereo unspecified), the growth inhibition is 4.4% in experiment [1]; 18.7% in experiment [2]; 37.5% in experiment [3]; 10.7% in experiment [4]; 35.6% in experiment [5]; 31.4% in experiment [6].

Turning to `O=C(O)c1ccccc1`, the growth inhibition in experiment [1] was -11.1% and -31.2%; in experiment [2], -0.2% and -17.9%; in experiment [3] it was -14.8% and 33.1%; in experiment [4] it was -10.7% and -12%; in experiment [5] it was -20.5% and -3.8%; in experiment [6] it was -38.4% and 10.8%.

Consider `N#CN1CC(C(=O)N2CCCCC2)C=C2c3cccc4[nH]cc(c34)CC21` (stereo unspecified), for which the growth inhibition is 9.5% in experiment [1]; -10.8% in experiment [2]; 34.5% in experiment [3]; 0.05% in experiment [4]; 8.95% in experiment [5]; 10.9% in experiment [6].

In the case of `CC[C@@]1(O)C(=O)OCc2c1cc1n(c2=O)Cc2c-1nc1ccccc1c2Cl`, the growth inhibition is 94.9% (active) in experiment [1]; 92% (active) in experiment [2]; 63.8% in experiment [3]; 81.8% (active) in experiment [4]; -6.7% in experiment [5]; 46.3% in experiment [6].

For the compound `CO[C@H]1C[C@H](O[C@H]2CC[C@]3(C=O)[C@H]4CC[C@]5(C)[C@@H](C6=CC(=O)OC6)CC[C@]5(O)[C@@H]4CC[C@]3(O)C2)O[C@H](C)[C@H]1O[C@@H]1O[C@H](CO)[C@@H](O)[C@H](O)[C@H]1O`, the growth inhibition in experiment [1] is 18.4%; in experiment [2] it was -11.1%; in experiment [3], 6.2%; in experiment [4] it was 12.2%; in experiment [5], 6.9%; in experiment [6], 32.3%.

Take `CC(N)C(=O)O` (stereo unspecified): the growth inhibition in experiment [1] is 17.9% and -7.45%; in experiment [2] it was -43.1% and -5.4%; in experiment [3] it was 8.7% and -25.4%; in experiment [4] it was 5.8% and 12.2%; in experiment [5] it was 7.65% and -26.8%; in experiment [6], 8.2% and -9.2%.

Turning to `Nc1nnc[se]1`, the growth inhibition in experiment [1] was 7.85%; in experiment [2] it was 5.35%; in experiment [3] it was -8.1%; in experiment [4], -1.55%; in experiment [5] it was -4.2%; in experiment [6] it was -1.6%.

Turning to `OC1C2CCCCN2C[C@@H](O)[C@H]1O` (stereo partly specified), the growth inhibition is 16.3% in experiment [1]; 11.9% in experiment [2]; 22.1% in experiment [3]; 22.6% in experiment [4]; 12% in experiment [5]; -34% in experiment [6].

As to `CC1N=NNN1C` (stereo unspecified), the growth inhibition in experiment [1] is -1.8%; in experiment [2], -9.7%; in experiment [3], -2.3%; in experiment [4], -5.9%; in experiment [5], 8.75%; in experiment [6], -8.65%.

With `COc1ccc2c(c1)-c1c(ccc(OC)c1OC(=O)C(=O)c1ccccc1)CC(Cl)N(C)CC2.[O]=[Cr](=[O])([OH])[OH]` (stereo unspecified), the growth inhibition in experiment [1] was -18.3%; in experiment [2], -0.55%; in experiment [3], -19.5%; in experiment [4] it was -17%; in experiment [5], -1.3%; in experiment [6], -1.25%.

Regarding `CC(=O)c1ccccc1O`, the growth inhibition was 10.8% and 2.05% in experiment [1]; 11.4% and -10.9% in experiment [2]; -53.4% and -0.4% in experiment [3]; -13.4% and 2.05% in experiment [4]; -16.9% and 3.7% in experiment [5]; -29.4% and -4.5% in experiment [6].
